Inconclusive results are not listed. Activity calls are given as the source filed them. Unless noted, the call rests on the fitted dose curve; in most records, active means well fitted curve in the direction sought with a large enough effect in the repeat runs; inconclusive means weak or mixed curves; inactive means no such curve, though single readings can be large; an effect the other way counts as inactive or inconclusive.
Experiments:
[1] = qHTS assay for small molecule agonists of the p53 signaling pathway (AID 651631; calls by dose curve; further: nearly all actives have a fitted effect of over 15% in size; further: potency means the concentration at half of the fitted maximal effect)
Procedure, shortened: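 Stably transfected HCT-116 cells (beta-lactamase behind p53 response elements) get compounds after a 5 h settling period; 16 h later at 37 °C, FRET substrate is loaded and fluorescence read after 2 h.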

[2] = qHTS assay for small molecules that induce genotoxicity in human embryonic kidney cells expressing luciferase-tagged ATAD5 (AID 651632); further: nearly all actives have a fitted effect of over 15% in size
Procedure, shortened: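 DMSO vehicle served as the control. HEK293T reporter cells, 16 hr at 37C, then 30 min Amplite at room temperature; ATAD5 induction is measured as luciferase activity.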

[3] = qHTS assay for small molecule agonists of the p53 signaling pathway - cell viability (AID 651633; calls by dose curve;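 further: p53RE-bla HCT reporter cells with a stable beta-lactamase p53 reporter; series mostly up to about 83 µM; nearly all actives have a fitted effect of over 30% in size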)
Procedure, shortened: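 p53RE-bla cells were treated with compound for 16 hours at 37 C. Cytotoxicity was then measured as CellTiter-Glo luminescence after 30 min at room temperature.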

[4] = qHTS assay for small molecules that induce genotoxicity in human embryonic kidney cells expressing luciferase-tagged ATAD5 - cell viability (AID 651634; calls by dose curve; further: nearly all actives have a fitted effect of over 25% in size)
Procedure, shortened: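 Here HEK293T cells with the ATAD5 luciferase reporter are incubated with test compounds for 15.5 hr, and cytotoxicity is then gauged by measuring protease activity in live cells using fluorescence.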

[5] = qHTS assay for small molecule disruptors of the mitochondrial membrane potential - cell viability (AID 720634; calls by dose curve;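 further: human HepG2 liver cancer cells; series mostly up to about 83 µM; nearly all actives have a fitted effect of over 20% in size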)
Procedure, shortened: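 Viability of HepG2 cells is scored from ATP content by luminescence; cells are exposed to compound for 1 hr at 37 C and 5% CO2, then dosed with m-MPI dye before the CellTiter-Glo reagent.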

[6] = qHTS assay to test for compound auto fluorescence at 590 nm (red) in HepG2 cells (AID 720674)
Procedure, shortened: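 Fluorescence at 590 nm emission following 540 nm excitation was recorded from HepG2 wells one hour after compound transfer, with DMSO-only wells as vehicle and Rose Bengal sodium equivalency as the scale.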

[7] = qHTS assay to test for compound auto fluorescence at 535 nm (green) in HepG2 cells (AID 720675)
[8] = qHTS assay to test for compound auto fluorescence at 460 nm (blue) in HEK293 cells (AID 720678)
Procedure, shortened: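 HEK293 cells (2,000 per well, medium with 10% dialyzed FBS) attached for 4-5 hr at 37C, then received compound and stood overnight at 37C, 5% CO2. Blue fluorescence was read at Ex/Em 405/460 nm and expressed relative to triamterene.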

[9] = qHTS assay to test for compound auto fluorescence at 590 nm (red) in HEK293 cells (AID 720679)
Procedure, shortened: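 HEK293 cells (2,000/well, medium with 10% dialyzed FBS) attached for 4-5 hr at 37C, received 23 nL compound and were incubated overnight at 37C, 5% CO2. Red fluorescence was then read at 540/590nm Ex/Em, referenced to Rose Bengal sodium.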

[10] = qHTS assay to test for compound auto fluorescence at 535 nm (green) in HEK293 cells (AID 720680)
[11] = qHTS assay to test for compound auto fluorescence at 460 nm (blue) in HEK293 cell free culture (AID 720681)
Procedure, shortened: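 Compounds were added to cell-free DMEM with 10% FBS and fluorescence read directly. The blue channel used 405 nm excitation and 460 nm emission, with triamterene as the reference fluorophore.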

[12] = qHTS assay to test for compound auto fluorescence at 590 nm (red) in HEK293 cell free culture (AID 720683)
Procedure, shortened: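 Cell-free wells of DMEM with 10% FBS received compound, and intrinsic fluorescence was read at excitation/emission 540/590 nm. Values expressed as equivalence to Rose Bengal sodium.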

[13] = qHTS assay to test for compound auto fluorescence at 590 nm (red) in HepG2 cell free culture (AID 720684)
Procedure, shortened: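 Auto fluorescence equivalency versus Rose Bengal sodium, red channel Ex/Em 540/590 nm; compounds in cell-free MEM/10% FBS; DMSO vehicle control.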

[14] = qHTS assay to test for compound auto fluorescence at 460 nm (blue) in HepG2 cell free culture (AID 720685)
Procedure, shortened: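 Cell-free plates of MEM plus 10% FBS received 23 nL compound or DMSO vehicle; blue-channel (405/460 nm) intensity scored against triamterene as reference fluorophore.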

[15] = qHTS assay to test for compound auto fluorescence at 535 nm (green) in HepG2 cell free culture (AID 720686)
[16] = qHTS assay to test for compound auto fluorescence at 460 nm (blue) in HepG2 cells (AID 720687)
Procedure, shortened: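 HepG2 cells in MEM with 10% FBS, attached overnight at 37 C, were exposed to compound or DMSO for 1 hr at 37 C, 5% CO2. Blue fluorescence was read at 405/460 nm, with triamterene as reference fluorophore.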

[17] = target: Glucocorticoid receptor (Homo sapiens) (UniProt P04150); assay: qHTS assay to identify small molecule agonists of the glucocorticoid receptor (GR) signaling pathway (AID 720691; active means well fitted activation curve with a large enough effect in the signal ratio in the repeat runs, not every such curve was filed as active; the % refers to the signal ratio; further: potency means the concentration at half of the fitted maximal effect)
Glucocorticoid receptor (Homo sapiens), sequence (P04150 whole entry, looked up): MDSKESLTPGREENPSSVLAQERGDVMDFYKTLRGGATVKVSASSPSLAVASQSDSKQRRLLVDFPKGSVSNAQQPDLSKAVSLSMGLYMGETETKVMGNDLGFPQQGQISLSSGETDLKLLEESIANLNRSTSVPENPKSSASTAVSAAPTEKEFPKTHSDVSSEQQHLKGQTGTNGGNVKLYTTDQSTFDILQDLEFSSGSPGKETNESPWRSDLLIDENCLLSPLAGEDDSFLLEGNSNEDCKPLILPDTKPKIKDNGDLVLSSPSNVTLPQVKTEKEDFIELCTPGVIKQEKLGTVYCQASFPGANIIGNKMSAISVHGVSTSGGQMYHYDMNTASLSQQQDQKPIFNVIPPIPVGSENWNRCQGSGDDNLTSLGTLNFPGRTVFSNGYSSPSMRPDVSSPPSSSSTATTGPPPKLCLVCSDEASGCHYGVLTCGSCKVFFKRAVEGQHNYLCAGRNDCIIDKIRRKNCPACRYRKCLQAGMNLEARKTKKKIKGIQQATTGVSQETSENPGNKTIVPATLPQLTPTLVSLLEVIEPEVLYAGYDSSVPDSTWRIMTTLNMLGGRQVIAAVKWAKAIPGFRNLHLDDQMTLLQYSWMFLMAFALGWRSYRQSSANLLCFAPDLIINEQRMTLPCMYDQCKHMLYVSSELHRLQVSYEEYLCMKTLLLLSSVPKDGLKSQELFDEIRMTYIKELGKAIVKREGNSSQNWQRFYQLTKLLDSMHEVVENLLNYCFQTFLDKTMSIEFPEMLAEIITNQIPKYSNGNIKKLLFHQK
Procedure, shortened: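 Compounds in DMSO, alongside positive controls, were added to GR-bla HeLa reporter cells and incubated 18 h at 37 C; GRE-driven beta-lactamase was detected by fluorescence after 2 h with FRET substrate at room temperature.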

[18] = target: Glucocorticoid receptor (Homo sapiens) (UniProt P04150); assay: qHTS assay to identify small molecule antagonists of the glucocorticoid receptor (GR) signaling pathway (AID 720692; active means well fitted inhibition curve with a large enough effect in the signal ratio in the repeat runs, not every such curve was filed as active; the % refers to the signal ratio)
Procedure, shortened: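 In a 1536-well cell format, compounds were added 4 h after seeding GR-bla HeLa cells, together with dexamethasone at 5 nM final; reporter activity was measured by FRET-substrate fluorescence following 18 h at 37 C.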

[19] = qHTS assay to test for compound auto fluorescence at 535 nm (green) in HEK293 cell free culture (AID 720682)
Procedure, shortened: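 Using fluorescein as calibrant, autofluorescence was quantified at 485/535 nm in cell-free DMEM containing 10% FBS after pintool addition of compound or vehicle.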
On the % scale 0 is the no-effect control and ±100 the full control effect.

COCCOCCOCCOCCOC
inactive: Potency [1] | Potency [2] | Potency [3] | Potency [4] | Potency [5] | outcome [6] | outcome [7] | Potency [8] | outcome [9] | outcome [10] | Potency [11] | outcome [12] | outcome [13] | Potency [14] | outcome [15] | Potency [16] | Potency [17] | Potency [18]

CC(C)CCCC(C)CCO (configuration not stated)
inactive: Potency [1] | Potency [2] | Potency [3] | Potency [4] | Potency [5] | outcome [6] | outcome [7] | Potency [8] | outcome [9] | outcome [10] | Potency [11] | outcome [12] | outcome [13] | Potency [14] | outcome [15] | Potency [16] | Potency [17] | Potency [18]

CC(=O)[C@@]1(O)CC[C@H]2[C@@H]3C[C@H](C)C4=CC(=O)CC[C@]4(C)[C@H]3CC[C@@]21C
inactive: Potency [1] | Potency [2] | Potency [3] | Potency [4] | Potency [5] | outcome [7] | Potency [8] | outcome [9] | outcome [10] | Potency [11] | outcome [19] | outcome [12] | outcome [13] | Potency [14] | outcome [15] | Potency [16]
active: Potency [17] 84.9 nM

Nc1cnn([C@@H]2O[C@H](CO)[C@@H](O)[C@H]2O)c(=O)n1
inactive: Potency [2] | Potency [3] | Potency [4] | Potency [5] | outcome [6] | outcome [7] | Potency [8] | outcome [9] | outcome [10] | outcome [19] | outcome [12] | outcome [13] | Potency [14] | outcome [15] | Potency [16]
active: Potency [1] 1940 nM

CC(C)c1ccccc1C(C)C
inactive: Potency [1] | Potency [2] | Potency [3] | Potency [4] | Potency [5] | outcome [7] | Potency [8] | outcome [9] | outcome [10] | Potency [11] | outcome [19] | outcome [12] | outcome [13] | Potency [14] | outcome [15] | Potency [16] | Potency [17]

CC(=O)Nc1ccc(/C=N/NC(N)=S)cc1
inactive: Potency [1] | Potency [2] | Potency [3] | Potency [4] | Potency [5] | outcome [7] | Potency [8] | outcome [9] | outcome [10] | Potency [11] | outcome [19] | outcome [12] | Potency [14] | outcome [15] | Potency [16]

C=CC[N+]1([C@H]2C[C@H]3[C@@H]4CC[C@H]5C[C@H](OC(C)=O)[C@@H](N6CCCCC6)C[C@]5(C)[C@H]4CC[C@]3(C)[C@H]2OC(=O)CC)CCCCC1
inactive: Potency [1] | Potency [2] | Potency [3] | Potency [4] | Potency [5] | outcome [6] | outcome [7] | Potency [8] | outcome [9] | outcome [10] | Potency [11] | outcome [19] | outcome [12] | Potency [16]

C1=Cc2ccccc2C1
inactive: Potency [1] | Potency [2] | Potency [3] | Potency [4] | Potency [5] | outcome [6] | outcome [7] | Potency [8] | outcome [9] | outcome [10] | outcome [19] | outcome [12] | outcome [13] | Potency [14] | outcome [15] | Potency [16]

OCC1CC2CC1C1CCC(CO)C21 (configuration not stated)
inactive: Potency [1] | Potency [2] | Potency [3] | Potency [4] | Potency [5] | outcome [7] | Potency [8] | outcome [9] | outcome [10] | Potency [11] | outcome [19] | outcome [12] | outcome [13] | outcome [15] | Potency [16]

CC(=O)OC/C=C/c1ccccc1
inactive: Potency [1] | Potency [2] | Potency [3] | Potency [4] | Potency [5] | outcome [6] | outcome [7] | Potency [8] | outcome [9] | outcome [10] | Potency [11] | outcome [19] | outcome [12] | outcome [13] | Potency [14] | Potency [16] | Potency [17] | Potency [18]

CN(C)CCCOc1nn(Cc2ccccc2)c2ccccc12
inactive: Potency [1] | Potency [2] | Potency [3] | Potency [4] | Potency [5] | fluorescence, relative to Rose Bengal [6] -0.438% [at 18.6 µM] | fluorescence, % of fluorescein control [7] -0.0147% [at 18.6 µM] | fluorescence, % of triamterene [8] -0.0099% [at 18.6 µM] | fluorescence, % of fluorescent control [9] 0.312% [at 18.6 µM] | fluorescence, % of fluorescein [10] 0.0226% [at 18.6 µM] | fluorescence, % of fluorescent control [11] -0.101% [at 18.6 µM] | activity change [19] -0.0035% [at 18.6 µM] | fluorescence, % of fluorescent control [12] 0.117% [at 18.6 µM] | fluorescence, % of Rose Bengal [13] -0.0465% [at 18.6 µM] | fluorescence, % of fluorescein control [15] 0.0194% [at 18.6 µM] | fluorescence, % of fluorescent control [16] -0.0064% [at 18.6 µM] | Potency [17] | Potency [18]

CC(C)=CCCC(C)CC=O (configuration not stated)
inactive: Potency [1] | Potency [2] | Potency [3] | Potency [4] | Potency [5] | outcome [7] | Potency [8] | outcome [9] | outcome [10] | Potency [11] | outcome [19] | outcome [12] | outcome [13] | Potency [14] | outcome [15] | Potency [16] | Potency [17] | Potency [18]

Oc1ccc(C(O)CNCCCCCCNCC(O)c2ccc(O)c(O)c2)cc1O (configuration not stated)
inactive: Potency [1] | Potency [2] | Potency [3] | Potency [4] | Potency [5] | outcome [6] | outcome [7] | Potency [8] | outcome [9] | outcome [10] | Potency [11] | outcome [19] | outcome [12] | Potency [14] | outcome [15] | Potency [16] | Potency [17] | Potency [18]

CCCC(=O)OCC
inactive: Potency [1] | Potency [2] | Potency [3] | Potency [4] | Potency [5] | outcome [6] | outcome [7] | Potency [8] | outcome [9] | outcome [10] | Potency [11] | outcome [19] | outcome [12] | Potency [14] | outcome [15] | Potency [16] | Potency [17] | Potency [18]

O=C(O)c1cccc(N(Cc2cccnc2)c2ccc(OC(F)F)c(OC(F)F)c2)c1
inactive: Potency [1] | Potency [2] | Potency [3] | Potency [4] | Potency [5] | outcome [6] | outcome [7] | Potency [8] | outcome [9] | outcome [10] | Potency [11] | outcome [19] | outcome [12] | outcome [13] | Potency [14] | Potency [16]

— PubChem BioAssay (Tox21)
